# DT40 TDP1 no CPT: qHTS for Inhibitors of human tyrosyl-DNA phosphodiesterase 1 (TDP1): qHTS in cells in absence of CPT; DT40 Tdp1-/- hTDP1 cells, no CPT, ATP luminescence, 48 h; 420,000 tested, 15% active; Potency, µM (titrated, usually from 46.2 µM), actives largely listed as inhibitors; also: nearly all actives have a fitted effect of over 55% in size
#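 Compound effects on proliferation are scored in DT40 Tdp1-/-;hTDP1 cells in the absence of CPT. ATP levels (CellTiter-Glo luminescence) are recorded after a ≥48 hr, 37 °C incubation.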
# IL1B secr inh: inhibitors of inflammasome signaling (IL-1 beta secretion); THP-1 LPS/ATP IL-1B secretion, AlphaLISA, 16 h; hits give low values; activity change, % at 57.5 µM; 360,000 tested, 4.7% active; in the data active = activity change below about -50%; inconclusive = mostly about -30% to -49%
#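 Secreted IL-1B measured by AlphaLISA bead assay after 16 h compound exposure of THP-1 cells; compounds (final up to 57.5 uM) added 1 h before LPS (250 ng/mL) and ATP (1.25 mM) stimulation; lower signal means less secretion.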
# TDP1 inh: blocks human tyrosyl-DNA phosphodiesterase 1; 350,000 tested, 0.28% active; Potency, µM (highest dose often 130 µM), actives largely listed as inhibitors; recombinant TDP1, AlphaScreen DNA substrate cleavage; also: nearly all actives have a fitted effect of over 40% in size
# Target sequence (Q9NUW8 whole entry, looked up): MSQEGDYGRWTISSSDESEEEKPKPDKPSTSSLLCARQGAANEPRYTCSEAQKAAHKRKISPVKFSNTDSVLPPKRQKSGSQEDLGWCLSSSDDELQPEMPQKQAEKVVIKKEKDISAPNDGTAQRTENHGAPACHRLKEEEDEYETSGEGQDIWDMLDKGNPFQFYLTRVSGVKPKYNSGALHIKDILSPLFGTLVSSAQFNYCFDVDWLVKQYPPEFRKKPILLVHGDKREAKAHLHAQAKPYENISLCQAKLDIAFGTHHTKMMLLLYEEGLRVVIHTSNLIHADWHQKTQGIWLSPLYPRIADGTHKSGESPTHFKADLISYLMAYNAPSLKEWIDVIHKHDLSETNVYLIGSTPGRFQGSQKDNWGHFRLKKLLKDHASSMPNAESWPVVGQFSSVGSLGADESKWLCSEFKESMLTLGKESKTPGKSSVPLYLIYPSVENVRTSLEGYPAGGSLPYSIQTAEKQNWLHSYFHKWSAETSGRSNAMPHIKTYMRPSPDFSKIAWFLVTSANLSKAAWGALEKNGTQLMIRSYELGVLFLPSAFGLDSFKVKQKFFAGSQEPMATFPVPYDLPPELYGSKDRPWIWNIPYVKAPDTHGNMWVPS
#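 AlphaScreen read-out: signal falls as enzyme removes the 3' tyrosine-FITC from a 5'-biotinylated DNA oligo (15 nM, 5 min, RT). Enzyme was E. coli-made recombinant Tdp1 at 1 nM, exposed to compound for 15 min beforehand; beads 10 ug/ml, 10 min.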
# HepG2 viability: HepG2 cytotoxicity, counter-screen for TGF-b inhibitors | HepG2 CAGA-GFP viability, ATP luminescence, 18 h | Potency, µM (top dose mostly 46.1 µM), most hits filed as cytotoxic | 410,000 tested, 0.76% active
#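 HepG2 CAGA-GFP cells (1000/well, DMEM with 1% FBS) received compound, then TGF-beta at 500 pg/mL final, and were incubated 18 hours at 37 degrees C. Viability was read by CellTiter-Glo luminescence. Media-only wells were set as complete cell-killing and DMSO as no toxicity.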
# TGFb inhibitor: TGF-b pathway inhibition; 410,000 tested, 1.2% active; Potency, µM (doses to about 46.1 µM), hits mostly inhibitors; AID 588855; HepG2 CAGA-GFP TGF-b/SMAD3 reporter, GFP fluorescence, 18 h; TGF-beta stimulated, 500 pg/mL final; also: nearly all actives have a fitted effect of over 65% in size
#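 TGF-beta reporter screen: HEPG2 CAGA-GFP, 1% FBS, 500 pg/mL TGF-beta final, 18 h; per-cell GFP summed per well; curves fitted and categorized by class.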
# TDP1 cell CPT: DT40-hTDP1 cell growth loss with CPT; chicken DT40 Tdp1-/-;hTDP1 cells + 20 nM CPT, ATP luminescence, 48 h; Potency, µM (series often up to 46.2 µM), hits mostly inhibitors; 420,000 tested, 12% active; also: nearly all actives have a fitted effect of over 55% in size
#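 Cell growth measured by CellTiter-Glo luminescence after a minimum 48 h, 37 C compound exposure with 20 nM CPT in Tdp1-knockout DT40 cells stably expressing hTDP1, seeded 400/well; qHTS titration format.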
# Hits are given with their value; i = inactive; ? = inconclusive; nt = no result given; ! = not active in a repeat. Shown are actives, neighbours in structure and some others; about 18% of the full set was active somewhere. Unless noted, calls follow the shape of the dose curve; as a rule, active = well fitted curve in the direction sought with a large enough effect; inconclusive = small, poorly fitted or top-dose-only effect, or another doubt; inactive = no such curve, though single readings can be large; an effect the other way counts as inactive or inconclusive.
SMILES,DT40 TDP1 no CPT,IL1B secr inh,TDP1 inh,HepG2 viability,TGFb inhibitor,TDP1 cell CPT
CCC(=O)N/C(N)=N/c1nc2ccccc2o1,?,i,i,i,i,?
COc1cc(CNCCN2CCOCC2)ccc1OCc1ccccc1Cl,18µM,i,i,i,i,?
O=c1oc2ccccc2c(Nc2ccc(F)cc2)c1[N+](=O)[O-],?,i,i,i,?,?
N#Cc1c(-c2ccccc2)nc2n(-c3ccccc3)nc(C(=O)Nc3ccccc3)n2c1=O,7.3µM,i,i,i,i,?
CN1CCN(Cc2c(O)ccc3occ(C(=O)c4ccccc4)c23)CC1,i,i,i,i,i,?
O=C1C2=C(Nc3ccccc3SC2c2ccco2)c2ccccc21 (stereo not given),?,i,i,i,i,i
COc1ccccc1NC(=S)N(Cc1ccccc1)Cc1ccccn1,?,i,i,i,i,?
Cc1cccc(NC(=S)N(C)Cc2cn(C)c3ccccc23)c1,16µM,i,i,i,i,26µM
CC(C)(C)OC(=O)NCC(=O)NNC(=O)c1nc2ccccc2[nH]1,nt,nt,i,nt,nt,nt
CCCCCCCCCCCCN1C/C(=C\C(=O)OCC)c2ccccc2S1(=O)=O,11µM,i,nt,i,i,16µM
CC(=O)NCc1ccc(S(=O)(=O)N2CCN(c3ccccn3)CC2)cc1,i,i,i,i,i,i
CCOC(=O)CSc1nc2ccc(Nc3nc(N4CCOCC4)nc(N4CCOCC4)n3)cc2s1,21µM,i,i,i,i,?
COc1ccc(Nc2nnc(SCC(=O)c3cc(C)n(CC4CCCO4)c3C)s2)cc1 (stereo not given),?,i,i,i,i,18µM
CN(c1ccc(Cl)cc1)c1cc(=O)n(C)c2ccccc12,?,i,i,i,i,13µM
Cc1ccc(NC2CCCN(C(=O)c3cccc(-c4ncc[nH]4)c3)C2)cc1C (stereo not given),i,i,i,i,i,i
O=S(=O)(c1cccc(F)c1)N1CCc2sccc2C1c1ccc(OC(F)(F)F)cc1 (stereo not given),14.6µM,i,i,i,?,?
CCOC(=O)c1c(SCCN2CCCC2)n(-c2ccccc2)c(=S)n(-c2ccccc2)c1=O,5.2µM,-111,nt,i,?,4.6µM
COc1ccc(OC)c(-c2csc(NC(=O)C3COc4ccccc4O3)n2)c1 (stereo not given),16µM,i,i,i,i,?
CC(=O)N1c2ccc(S(=O)(=O)NCC3CCC(C(=O)Nc4ccc(C)cn4)CC3)cc2CC1C (stereo not given),?,?,i,i,i,?
COc1cc(/C=C2\C(C)=C(C#N)c3nc(N)c(C#N)c(C)c32)ccc1OCC(=O)O,?,i,i,i,i,23µM
O=C(c1nn2c(C(F)(F)F)cc(-c3cccs3)nc2c1Cl)N1CCCc2ccccc21,12µM,i,i,i,i,16µM
Nc1nc(NCCCN2CCOCC2)nc(NCc2ccccc2)c1[N+](=O)[O-],?,nt,i,i,?,i
Cc1ccc(S(=O)(=O)Oc2ccccc2)cc1,i,i,nt,i,i,i
CC(=O)c1ccc(NC(=O)c2sc(-n3nc(C)c(Cc4ccc5c(c4)OCO5)c3C)nc2C)cc1,16µM,nt,i,i,?,16µM
O=C(NCc1ccc(Cl)cc1)c1cnc2sc(N3CCCC3)nn2c1=O,?,nt,i,i,i,?
SMILES,DT40 TDP1 no CPT,IL1B secr inh,TDP1 inh,HepG2 viability,TGFb inhibitor,TDP1 cell CPT
N=c1ccn(Cc2ccccc2Cl)cc1,4.6µM,i,i,i,i,5.2µM
O=C(Nc1cccc(C(F)(F)F)c1)Nc1cccs1,21µM,nt,i,i,nt,?
Cc1cccc(Cn2cnc3c(oc4ccccc43)c2=O)c1,i,nt,i,i,i,?
CCN1CCN(CC(=O)Nc2cc(C(F)(F)F)ccc2OCCOC)CC1,i,i,nt,i,i,i
CC(=O)Nc1ccc(NC(=O)c2c(C)c(-c3ccccc3)nc3ccccc23)cc1,i,i,nt,i,i,i
CN(CC(=O)Nc1ccccc1Cl)C(=O)Cn1cnc2ccccc2c1=O,i,i,i,i,i,?

# Assay outcomes deposited in PubChem by National Center for Advancing Translational Sciences (NCATS).
